Measurements taken from PubChem BioAssay AID1159580 (chemical genetic matrix, 2015).
Screen size: about 5,500 compounds; about 2,000 (36%) were called active. Inconclusive results (about 18%) are left out. Cut-off read from the data, not from the text of the source: active = normalized growth mostly below about 0.91 (no sharp cut-off); inconclusive = no clear call, values can overlap the other calls; inactive = mostly above about 0.92. The list shows a part of the results.

Assay: chemical genetic growth profiling, strain panel (AID 1159580);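 note: tested at 20 µM; growth read once vehicle control cultures reached saturation at 30 °C; 1 = growth at the plate median or of vehicle wells; lower values mean less growth of the strain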
Conditions: S. cerevisiae deletion strains, growth OD

Measured: normalized growth

CC(C)CCCC(C)[C@H]1CCC2C3CC[C@H]4CC(=O)CC[C@]4(C)C3CC[C@@]21C (some centres not stated)
inactive: locus YAL021C, strain ccr4, active compounds read low 0.957 | locus YAL026C, strain drs2, active compounds read low 1 | locus YAL030W, strain snc1, active compounds read low 0.996 | locus YBL061C, strain skt5, active compounds read low 0.998 | locus YBR009C, strain hhf1, active compounds read low 1.03 | locus YBR023C, strain chs3, active compounds read low 0.989 | locus YBR171W, strain sec66, active compounds read low 0.991 | locus YBR231C, strain swc5, active compounds read low 1.01 | locus YBR279W, strain paf1, active compounds read low 0.997 | locus YCL011C, strain gbp2, active compounds read low 0.975 | locus YCL016C, strain dcc1, active compounds read low 0.995 | locus YCL061C, strain MRC1, active compounds read low 0.977 | locus YCL069W, strain vba3, active compounds read low 0.992 | locus YCR088W, strain abp1, active compounds read low 0.982 | locus YDL005C, strain med2, active compounds read low 0.986 | locus YDL040C, strain nat1, active compounds read low 0.984 | locus YDR001C, strain nth1, active compounds read low 0.987 | locus YDR069C, strain doa4, active compounds read low 0.993 | locus YDR137W, strain rgp1, active compounds read low 0.958 | locus YDR159W, strain sac3, active compounds read low 0.984 | locus YDR195W, strain ref2 0.974 | locus YDR297W, strain sur2, active compounds read low 0.983 | locus YDR334W, strain swr1, active compounds read low 0.96 | locus YDR335W, strain msn5, active compounds read low 0.97 | locus YDR392W, strain spt3, active compounds read low 0.97 | locus YEL003W, strain gim4, active compounds read low 0.981 | locus YEL037C, strain rad23, active compounds read low 0.987 | locus YEL061C, strain CIN8 (second series), active compounds read low 0.98 | locus YER015W, strain faa2, active compounds read low 1.02 | locus YER016W, strain bim1, active compounds read low 0.985 | locus YER111C, strain swi4, active compounds read low 0.995 | locus YER155C, strain BEM2 (second series), active compounds read low 1.01 | locus YFR010W, strain ubp6, active compounds read low 0.969 | locus YGL167C, strain pmr1, active compounds read low 0.998 | locus YGL173C, strain kem1, active compounds read low 0.988 | locus YGL227W, strain vid30, active compounds read low 0.994 | locus YGL240W, strain doc1, active compounds read low 1.03 | locus YGL253W, strain hxk2, active compounds read low 0.984 | locus YHR013C, strain ard1, active compounds read low 0.972 | locus YHR027C, strain rpn1, active compounds read low 0.986 | locus YHR142W, strain chs7, active compounds read low 0.93 | locus YJL092W, strain hpr5, active compounds read low 0.961 | locus YJL095W, strain BCK1 (second series), active compounds read low 1.01 | locus YJL115W, strain asf1, active compounds read low 0.971 | locus YJL129C, strain trk1, active compounds read low 0.935 | locus YJL154C, strain vps35, active compounds read low 0.992 | locus YJL164C, strain tpk1, active compounds read low 0.979 | locus YJL166W, strain qcr8, active compounds read low 0.992 | locus YJL187C, strain SWE1, active compounds read low 0.991 | locus YKL160W, strain elf1, active compounds read low 0.963 | locus YKR026C, strain gcn3, active compounds read low 0.991 | locus YKR091W, strain srl3, active compounds read low 0.984 | locus YLL001W, strain dnm1, active compounds read low 0.987 | locus YLL026W, active compounds read low 0.997 | locus YLL041C, strain sdh2, active compounds read low 0.979 | locus YLR027C, strain aat2, active compounds read low 0.988 | locus YLR221C, strain rsa3, active compounds read low 0.962 | locus YLR258W, strain gsy2, active compounds read low 1.01 | locus YLR262C, strain YPT6 (second series), active compounds read low 1 | locus YLR320W, strain mms22, active compounds read low 0.993 | locus YLR342W, strain FKS1, active compounds read low 0.993 | locus YLR357W, strain rsc2, active compounds read low 0.996 | locus YLR370C, strain arc18, active compounds read low 0.98 | locus YLR384C, strain iki3, active compounds read low 0.996 | locus YML120C, strain ndi1, active compounds read low 0.949 | locus YMR058W, strain fet3, active compounds read low 0.973 | locus YMR125W, strain sto1, active compounds read low 0.981 | locus YMR129W, active compounds read low 0.957 | locus YMR205C, strain PFK2, active compounds read low 1.02 | locus YMR231W, strain pep5, active compounds read low 0.985 | locus YNL071W, strain lat1, active compounds read low 0.989 | locus YNL209W, strain ssb2, active compounds read low 0.992 | locus YNL248C, strain rpa49, active compounds read low 0.935 | locus YNL322C, strain KRE1 (second series), active compounds read low 0.981 | locus YNR049C, strain mso1, active compounds read low 0.986 | locus YOR001W, strain rrp6, active compounds read low 0.941 | locus YOR070C, strain gyp1, active compounds read low 0.994 | locus YOR080W, strain dia2, active compounds read low 0.976 | locus YOR083W, strain WHI5, active compounds read low 0.952 | locus YOR106W, strain vam3, active compounds read low 0.974 | locus YOR265W, strain rbl2, active compounds read low 0.989 | locus YOR270C, strain vph1, active compounds read low 0.981 | locus YOR290C, strain snf2, active compounds read low 0.976 | locus YPL051W, strain arl3, active compounds read low 0.975 | locus YPL078C, strain atp4, active compounds read low 0.949 | locus YPL106C, strain sse1, active compounds read low 1.01 | locus YPL240C, strain hsp82, active compounds read low 0.987
